PubChem BioAssay (Tox21)
Several values for one entry are separate records, joined by “and”; a condition that tells them apart may be missing. Equal values may be shown once. Records with an inconclusive call do not appear. A call without a number means that no potency is given here. Activity calls are given as the source filed them. Unless noted, the call rests on the fitted dose curve; in most records, active means well fitted curve in the direction sought with a large enough effect in the repeat runs; inconclusive means weak or mixed curves; inactive means no such curve, though single readings can be large; an effect the other way counts as inactive or inconclusive.

How the values were obtained:
[1] = qHTS assay for small molecule disruptors of the mitochondrial membrane potential - cell viability (AID 720634; calls by dose curve; further: nearly all actives have a fitted effect of over 20% in size; further: potency means the concentration at half of the fitted maximal effect)
In short: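 Same-well counter-screen: following the MMP dye addition, CellTiter-Glo was added to 1 hr compound-treated HepG2 cells and luminescence read after 30 min at room temperature.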

[2] = qHTS assay for small molecule disruptors of the mitochondrial membrane potential (AID 720635); further: potency means the concentration at half of the fitted maximal effect
In short: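 HepG2 cells exposed to compound 1 hr at 37C, then Mito-MPS dye 30 min. Ratio read of aggregate (540/590 nm) versus monomer (490/535 nm) fluorescence.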

[3] = qHTS assay to test for compound auto fluorescence at 590 nm (red) in HepG2 cells (AID 720674)
In short: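 Seeding: 2,000 HepG2 cells/well, MEM/10% FBS, overnight 37 C. Dosing: compound vs DMSO. Incubation: 1 hr, 37 C, 5% CO2. Read: fluorescence 540 ex/590 em, Rose Bengal sodium as red reference.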

[4] = qHTS assay to test for compound auto fluorescence at 535 nm (green) in HepG2 cells (AID 720675)
[5] = qHTS assay to test for compound auto fluorescence at 460 nm (blue) in HEK293 cells (AID 720678)
In short: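 Triamterene serves as the blue fluorophore standard. Compound signal at 405/460 nm is read in HEK293 wells (2,000 cells, 10% dialyzed FBS) after overnight treatment at 37C.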

[6] = qHTS assay to test for compound auto fluorescence at 590 nm (red) in HEK293 cells (AID 720679)
In short: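 We plated HEK293 cells in 10% dialyzed FBS medium, let them adhere for 4-5 hr, then added 23 nL compound. Overnight at 37C and 5% CO2 preceded fluorescence measurement at 540/590nm.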

[7] = qHTS assay for small molecules that induce genotoxicity in human embryonic kidney cells expressing luciferase-tagged ATAD5 (AID 651632); further: nearly all actives have a fitted effect of over 15% in size; further: potency means the concentration at half of the fitted maximal effect
In short: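 Test compounds were delivered by pin tool onto HEK293T reporter cells (2,000/well) expressing ATAD5 fused to luciferase. After 16 hr at 37C, 5% CO2, Amplite was added for 30 min at room temperature and luminescence was measured.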

[8] = qHTS assay for small molecules that induce genotoxicity in human embryonic kidney cells expressing luciferase-tagged ATAD5 - cell viability (AID 651634; calls by dose curve; further: nearly all actives have a fitted effect of over 25% in size; further: potency means the concentration at half of the fitted maximal effect)
In short: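 Quantitative high-throughput format. HEK293T cells expressing ATAD5 fused to luciferase were plated at 2,000 cells/well and treated 15.5 hr with compound versus DMSO. Viability was determined by fluorescent live-cell protease substrate, 30 min at 37C.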

[9] = qHTS assay for small molecule agonists of the p53 signaling pathway - cell viability (AID 651633; calls by dose curve; further: nearly all actives have a fitted effect of over 30% in size; further: potency means the concentration at half of the fitted maximal effect)
In short: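 p53RE-bla cells were treated with compound for 16 hours at 37 C. Cytotoxicity was then measured as CellTiter-Glo luminescence after 30 min at room temperature.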

Structure (SMILES) | Potency [1] | Potency [2] | outcome [3] | Potency [4] | Potency [5] | outcome [6] | Potency [7] | Potency [8] | Potency [9]
CS(=O)(=O)c1ccc([C@@H](CC2CCCC2)C(=O)Nc2cnccn2)cc1Cl | 34.4 µM (active) | 61.1 µM (active) | inactive | inactive | inactive | inactive | – | – | –
CCN1\C(=C/C=C/C=C/c2sc3ccccc3[n+]2CC)Sc2ccccc21 | inactive | 33.5 nM (active) and 266 nM (active) | inactive | inactive | inactive | inactive | inactive | – | –
COc1cc(/C=C/C(=O)CC(=O)/C=C/c2ccc(O)c(OC)c2)ccc1O | 11.9 µM (active) and 21.8 µM (active) | 750 nM (active) and 1.68 µM (active) and 548 nM (active) | inactive | inactive | inactive | inactive | inactive | inactive | –
CCCCCCCCCC[N+](C)(CCCCCCCCCC)CCC[Si](OC)(OC)OC | 54.5 µM (active) | – | inactive | inactive | inactive | inactive | – | 48.6 µM (active) | 48.6 µM (active)
Clc1nc(C(Cl)(Cl)Cl)c(Cl)c(Cl)c1Cl | inactive | – | inactive | inactive | inactive | inactive | – | – | 61.1 µM (active)
Cc1cc(N)c2ccccc2[n+]1CCCCCCCCCC[n+]1c(C)cc(N)c2ccccc21 | inactive | inactive | inactive | inactive | inactive | inactive | inactive | inactive | –
C(=C\c1ccncc1)/c1ccccc1 | inactive | 3.76 µM (active) and 10.6 µM (active) | inactive | inactive | inactive | inactive | 23.7 µM (active) | – | –
CC(=O)N(C)C | – | – | inactive | inactive | inactive | inactive | – | – | –
CCC(NC(C)C)C(O)c1ccc(O)c(O)c1 (configuration not stated) | inactive | inactive | inactive | inactive | inactive | inactive | inactive | inactive | –
CCCCCCCC1CCC(=O)O1 (configuration not stated) | – | – | inactive | inactive | inactive | inactive | – | – | –
COc1ccc2ccccc2c1 | – | – | inactive | inactive | inactive | inactive | – | – | –
CNCCC=C1c2ccccc2CCc2ccccc21 | inactive | – | inactive | inactive | inactive | inactive | – | – | inactive
COc1cccc(-c2ccc(/C=C\CN3CCCCCC3)cc2Cl)c1 | inactive | – | inactive | inactive | inactive | inactive | inactive | inactive | –
